Results published in PubChem BioAssay AID1240 (Sanford-Burnham Center for Chemical Genomics, 2008).
Out of some 50,000 compounds screened, about 800 (1.6%) showed an effect of 50% or more. The list comes from a sample in which strong results are over-represented; it also holds similar structures and randomly drawn compounds.

molecular target: Bcl-2-like protein 10 (Homo sapiens) (UniProt Q9HD36); assay: TR3 peptide-Bcl-B binding displacers, biochemical primary FP assay, phenotype converters (AID 1240); settings: GST-Bcl-B / FITC-TR3 peptide fluorescence polarization; stronger effect = higher value; compound at 3.75 mg/L;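 note: 0% = Bcl-B with tracer peptide and DMSO and 100% = tracer peptide lacking Bcl-B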
Sequence (Q9HD36 whole entry, looked up): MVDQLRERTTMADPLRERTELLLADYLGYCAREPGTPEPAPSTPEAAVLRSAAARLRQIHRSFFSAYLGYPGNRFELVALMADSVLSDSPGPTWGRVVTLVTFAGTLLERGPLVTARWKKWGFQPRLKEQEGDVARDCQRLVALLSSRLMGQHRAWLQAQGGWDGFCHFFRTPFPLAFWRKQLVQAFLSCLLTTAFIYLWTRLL

| Compound | displacement [%] |
| --- | --- |
| O=C(c1ccccc1)N1CC(=O)N2CCc3ccccc3C2C1 (centres undefined) | 1 |
| O=C1c2ccccc2-c2onc3c(N4CCN(c5ccccc5)CC4)ccc1c23 | -8.2 |
| COc1ccc(Br)cc1C(=O)Nc1cccc(-c2nc3ncccc3o2)c1C | -3.8 |
| CC1=C(C(=O)OCCc2ccccc2)C(c2ccccc2Cl)CC(=O)N1 (centres undefined) | -7.2 |
| Cc1cc(/C=C2/SC(=S)NC2=O)c(C)n1-c1ccccc1 | -39.7 |
| Cc1nc(-c2ccccc2)c2c(=O)cc[nH]c2n1 | 15.4 |
| COc1ccc(C2CC(c3ccc(F)cc3)=NN2c2cccc(F)c2)cc1OC (centres undefined) | -6.2 |
| CCN(CC)CCCCCCOc1ccc(OC)cc1 | 10 |
| Cc1cc(S(=O)(=O)N2CCCC2C(=O)O)c(C)cc1Cl (centres undefined) | -5.8 |
| COc1ccc(OCC(=O)Nc2ccc(OC)c(OC)c2)cc1 | -4.2 |
| CN1CCN(CCCOc2ccc(Br)cc2)CC1 | -8.4 |
| Oc1cc(OCc2ccccc2Cl)ccc1-c1[nH]ncc1-c1ccccc1 | 77.4 |
| COc1cc(/C=C/c2cc(C(F)(F)F)[nH]c(=O)n2)ccc1O | 44.6 |
| N#C/C(=C\c1ccc(-c2ccc3c(c2)COC3=O)o1)c1nc2ccccc2[nH]1 | 58.6 |
| COc1ccc(-c2noc(-c3ccc(C)c([N+](=O)[O-])c3)n2)cc1 | -0.4 |
| Cc1ccc(OCCOc2ccccc2/C=C2/SC(=S)N(C)C2=O)cc1 | 3.3 |
| O=C(CSc1nc(-c2ccccc2)c(-c2ccccc2)o1)Nc1nccs1 | 106 |
| O=C1/C(=C/c2cccc(Br)c2)SC(=S)N1Cc1ccco1 | 3.6 |
| Cc1csc(-c2cc3ccc(OCc4c(F)c(F)c(F)c(F)c4F)cc3oc2=O)n1 | 6.9 |
| Cc1ccc(C(=O)NC(NC(=S)Nc2ccccc2Cl)C(Cl)(Cl)Cl)cc1 (centres undefined) | -10.7 |

| Compound | displacement [%] |
| --- | --- |
| COc1ccc(Br)cc1/C=C/C(=O)Nc1ccc(C)cc1[N+](=O)[O-] | 87.4 |
| COc1ccc(N2C(=O)NC(=O)/C(=C/c3ccc(-c4ccccc4[N+](=O)[O-])o3)C2=O)cc1 | -46.3 |
| O=C(c1ccc([N+](=O)[O-])cc1)N1CCN(CC2CC3C=CC2C3)CC1 (centres undefined) | -6.8 |
| C=CCN1C(=O)/C(=C\C=C\c2ccccc2)SC1=S | 6.3 |
| CC(C)c1ccc(N2C(=O)NC(=O)/C(=C/c3ccc(O)c(O)c3)C2=O)cc1 | -20.3 |
| Cc1ccc(S(=O)(=O)Oc2ccc(/C=C3\SC(N)=NC3=O)cc2Br)cc1 | 1.8 |
| Cc1cc(C)nc(SCC(=O)N(c2ccccc2)c2ccccc2)n1 | -6.6 |
| COc1ccc([N+](=O)[O-])cc1-c1ccc(/C=C2\C(=O)NC(=O)N(c3cc(C)cc(C)c3)C2=O)o1 | 92.6 |
| CSc1ccc(CN2CCN(C(=O)c3ccco3)CC2)cc1 | -13.1 |
| O=c1[nH]c(/C=C/c2ccc(OCc3ccccc3)cc2)c([N+](=O)[O-])c(=O)[nH]1 | 114 |
| O=C(Nc1ccccn1)c1cc(-c2ccc(Cl)c(Cl)c2)nc2ccccc12 | 10 |
| COCCOC(=O)c1ccc(NC(=O)COc2cccc(C)c2C)cc1 | 1.9 |
| COc1ccc(NC(=O)CN2C(=O)/C(=C/c3cccc(Br)c3)SC2=S)cc1 | 11.6 |
| O=CN1N=C(c2ccccc2)CC1(O)C(F)(F)F (centres undefined) | 13.4 |
| O=C(COc1ccc([N+](=O)[O-])cc1)Nc1cc(-c2nc3ccccc3s2)ccc1Cl | 9 |
| O=C1NC(=O)N(c2ccc(Cl)cc2)C(=O)/C1=C\c1ccc(N2CCCC2)cc1 | 71.4 |
| CCOc1ccc(/C=C2\C(=O)NC(=O)N(c3ccccc3C)C2=O)cc1Cl | 0.3 |
| CN1CCN(C(=O)c2cnn3c(C(F)(F)F)cc(-c4ccco4)nc23)CC1 | 6.4 |
| CCOC(=O)c1ccc(-c2ccc(/C=C3/SC(N)=NC3=O)o2)cc1 | -27.3 |
| COc1ccc(C)cc1NC(=O)c1cccnc1 | 20.4 |

| Compound | displacement [%] |
| --- | --- |
| C=CCN1C(=O)/C(=C\c2ccc(-c3cc(Cl)ccc3Cl)o2)SC1=S | 65.4 |
| COc1ccc(Cl)cc1C(=O)Nc1cccc2nsnc12 | 12.8 |
| COc1ccc(/C=C(\C#N)c2nc3ccccc3[nH]2)cc1OC | 11 |
| COc1ccc(-n2nc3cc(C)c(NC(=O)c4cc5ccccc5o4)cc3n2)cc1 | 2.4 |
| C#CCn1cc(/C=C2\C(=O)NC(=O)N(c3ccc(C)cc3)C2=O)c2ccccc21 | 66.4 |
| COc1ccc(CCNC(=O)c2ccc(Cl)c(Cl)c2)cc1OC | 6 |
| COc1ccc(/C=C2/SC(=S)N(CCc3ccccc3)C2=O)cc1OC | 105 |
| CC(=O)c1ccc(NC(=O)C2CC(=O)N(C3CCCCC3)C2)cc1 (centres undefined) | 11.1 |
| CCC(=O)/C(C)=C(\NC(=O)c1ccccc1)c1ccccc1 | -4.8 |
| O=c1c(-c2nc3ccccc3s2)coc2cc(OCc3ccc([N+](=O)[O-])cc3)ccc12 | 6.2 |
| COc1ccc(CN2CCN(C3CCN(Cc4ccccc4)CC3)CC2)cc1Br | -9.1 |
| CC1=C(C(=O)OC2CCCCC2)C(c2ccc(N(C)C)cc2)NC(=O)N1 (centres undefined) | 99.1 |
| C=C1CSc2nc(=O)c3c4c(sc3n21)CCC4 | 11.7 |
| COc1cc(C(=O)Oc2ccc(Cl)cc2C)cc(OC)c1OC | 2.1 |
| CCc1ccc(OCC(=O)Nc2ccc3ccccc3c2)cc1 | 11.4 |
| CC1S/C(=N/N=C/c2ccccc2Cl)NC1=O (centres undefined) | 1.2 |
| Cc1ccc([N+](=O)[O-])cc1NC(=O)CC1Sc2ccccc2NC1=O (centres undefined) | 3.4 |
| CN1C(=O)/C(=C\c2cn(Cc3ccccc3)c3ccccc23)SC1=S | 8.3 |
| CCN(CC)CCCCOc1ccc(Cl)cc1C | -7.4 |
